PubChem BioAssay (NCATS)
Results filed as inconclusive are left out. Calls of active or inactive are those of the source. The call rests on the fitted dose curve; in most records, active means well fitted curve in the direction sought with a large enough effect; inconclusive means small, poorly fitted or top-dose-only effect, or another doubt; inactive means no such curve, though single readings can be large; an effect the other way counts as inactive or inconclusive.

System: Tov112D
Assay: Primary qHTS to identify gynecologic anti-cancer compounds using libraries of approved drugs and bioactive compounds (AID 1345084); further: nearly all actives have a fitted effect of over 55% in size; further: potency means the concentration at half of the fitted maximal effect
Conditions: Gynecologic cancer cell panel viability, ATPlite luminescence, 48 h; series mostly up to 57.5 µM; activity change, negative = cytotoxicity: at the top concentration
In short: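 Measured: luminescence after ATPlite addition (15 min, RT). Exposure: 48 h, 37 C, 5% CO2.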
On the % scale 0 is the no-effect control and ±100 the full control effect.

Row | SMILES | activity change, negative = cytotoxicity | Potency
1 | CC(C)(C)c1nnc(NS(=O)(=O)c2ccc(N)cc2)s1 | -0.953% (inactive) | –
2 | N=C(N)N | 0.991% (inactive) | –
3 | Cc1ccc(C(=O)c2ccc(CC(=O)O)n2C)cc1 | 0.685% (inactive) | –
4 | CCCCCCCC/C=C/C(=O)O | 0.436% (inactive) | –
5 | O=C(/C=C/c1ccccc1)NCCO | -7.77% (inactive) | –
6 | COc1cc2c3cc1Oc1cc(ccc1O)C[C@@H]1c4c(cc(OC)c(O)c4Oc4ccc(cc4)C[C@@H]3N(C)CC2)CC[N+]1(C)C | 4.5% (inactive) | –
7 | O=C(O)Cc1ccc2c(c1)C(=O)c1ccccc1CO2 | 6.4% (inactive) | –
8 | O=C(Nc1ccc(C(=O)O)c(O)c1)c1ccccc1 | 1.77% (inactive) | –
9 | CO[C@@]1(NC(=O)Cc2cccs2)C(=O)N2C(C(=O)O)=C(COC(N)=O)CS[C@@H]21 | -0.171% (inactive) | –
10 | Nc1ccc(O)c(C(=O)O)c1 | 10.2% (inactive) | –
11 | C=CCCCCCCCCC(=O)O | 0.0587% (inactive) | –
12 | Nc1c(CC(=O)O)cccc1C(=O)c1ccc(Br)cc1 | 0.271% (inactive) | –
13 | O=C(OCc1ccccc1)c1ccccc1 | 0.176% (inactive) | –
14 | CCCCCCCCCCCCOCCO | -2.41% (inactive) | –
15 | CN(C)[C@@H]1C(=O)C(C(=O)NCN2CCCC2)=C(O)[C@@]2(O)C(=O)C3=C(O)c4c(O)cccc4[C@@](C)(O)C3C[C@@H]12 (stereo not given in full) | 9.58% (inactive) | –
16 | O=C(O)Cc1ccc(-c2ccccc2)cc1 | 6.86% (inactive) | –
17 | Cc1c(Nc2ncccc2C(=O)O)cccc1C(F)(F)F | -16.1% (inactive) | –
18 | CC(C(=O)O)c1ccc2c(c1)[nH]c1ccc(Cl)cc12 (stereo not given) | – | inactive

Row | SMILES | activity change, negative = cytotoxicity | Potency
19 | CCCOC(=O)c1ccc(O)cc1 | -8.45% [at 116 µM] (inactive) | –
20 | CCCCCCCCCCCC(=O)[O][Sn]([CH2]CCC)([CH2]CCC)[O]C(=O)CCCCCCCCCCC | -6.79% (inactive) | –
21 | O=C(O)/C=C\C(=O)O | 4.45% (inactive) | –
22 | CCOC(=O)c1ccccc1O | 7.07% (inactive) | –
23 | Cc1c(N)c(=O)n(-c2ccccc2)n1C | -12.2% (inactive) | –
24 | C[N+]1(C)[C@@H]2CC(OC(=O)[C@H](CO)c3ccccc3)C[C@H]1[C@@H]1O[C@@H]12 (stereo not given in full) | -4.08% (inactive) | –
25 | c1ccc2sc(SSc3nc4ccccc4s3)nc2c1 | -1.32% [at 25.3 µM] (inactive) | –
26 | COc1cc(NC(C)CCCN)c2ncccc2c1 (stereo not given) | -17.1% (inactive) | –
27 | CCCC(=O)OC[C@@H](OC(=O)CCC)[C@@H](OC(=O)CCC)[C@H](Cn1c2nc(=O)[nH]c(=O)c-2nc2cc(C)c(C)cc21)OC(=O)CCC | -21.3% (inactive) | –
28 | CC(=O)c1ccc(OCC(=O)N2CCCCC2)cc1 | 9.13% (inactive) | –
29 | CCOc1ccc2nc(S(N)(=O)=O)sc2c1 | -2.72% (inactive) | –
30 | CN(C)CCn1nnnc1SCC1=C(C(=O)O)N2C(=O)[C@@H](NC(=O)Cc3csc(N)n3)[C@H]2SC1 | 6.25% (inactive) | –
31 | CCCCCCCCCCCCCCCC(=O)OC(C)C | 4.19% (inactive) | –
32 | CCCCCCCCCCCCCCCCCC(=O)O | -22.1% (inactive) | –
33 | CNC(=O)c1c(I)c(NC(=O)CCCCC(=O)Nc2c(I)c(C(=O)O)c(I)c(C(=O)NC)c2I)c(I)c(C(=O)O)c1I | -10.7% (inactive) | –
34 | CCC1C(=O)OCC1Cc1cncn1C (stereo not given) | 5.77% (inactive) | –
35 | Nc1ccc(C(=O)O)c(O)c1 | -4.77% (inactive) | –
36 | [O-][n+]1ccccc1SSc1cccc[n+]1[O-] | – | 2820 nM (active)

System: not listed separately
Assay: Drug repurposing screens with cells derived from glioblastoma tumor samples (AID 1345199); further: nearly all actives have a fitted effect of over 40% in size
Conditions: GBM patient neurospheres viability, ATP luminescence, 48 h; at 20 µM (top of the series); tumour line C
In short: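 Primary testing used CD133+ neurospheres from four GBM patients, seven concentrations, 48 h exposure and ATP-based viability; confirmation added three slower-growing patient lines.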

Row | SMILES | activity, negative = cell killing
37 | Cc1ccc(C(=O)c2ccc(CC(=O)O)n2C)cc1 | -5.11% (inactive)
38 | CN(C)[C@@H]1C(=O)C(C(=O)NCN2CCCC2)=C(O)[C@@]2(O)C(=O)C3=C(O)c4c(O)cccc4[C@@](C)(O)C3C[C@@H]12 (stereo not given in full) | -9.38% (inactive)
39 | O=C(O)Cc1ccc(-c2ccccc2)cc1 | 2.3% (inactive)
40 | Cc1c(Nc2ncccc2C(=O)O)cccc1C(F)(F)F | -8.1% (inactive)
41 | Cc1c(N)c(=O)n(-c2ccccc2)n1C | -1.09% (inactive)
42 | COc1cc(NC(C)CCCN)c2ncccc2c1 (stereo not given) | 6.33% (inactive)
43 | CN(C)CCn1nnnc1SCC1=C(C(=O)O)N2C(=O)[C@@H](NC(=O)Cc3csc(N)n3)[C@H]2SC1 | 7.42% (inactive)

Same assay, conditions: GBM patient neurospheres viability, ATP luminescence, 48 h; at 21.2 µM (top of the series); tumour line B

Row | SMILES | activity, negative = cell killing
44 | Cc1ccc(C(=O)c2ccc(CC(=O)O)n2C)cc1 | -9.02% (inactive)
45 | CN(C)[C@@H]1C(=O)C(C(=O)NCN2CCCC2)=C(O)[C@@]2(O)C(=O)C3=C(O)c4c(O)cccc4[C@@](C)(O)C3C[C@@H]12 (stereo not given in full) | -5.39% (inactive)
46 | O=C(O)Cc1ccc(-c2ccccc2)cc1 | -5.31% (inactive)
47 | Cc1c(Nc2ncccc2C(=O)O)cccc1C(F)(F)F | -18.2% (inactive)
48 | Cc1c(N)c(=O)n(-c2ccccc2)n1C | -6% (inactive)
49 | CN(C)CCn1nnnc1SCC1=C(C(=O)O)N2C(=O)[C@@H](NC(=O)Cc3csc(N)n3)[C@H]2SC1 | -1.03% (inactive)

Same assay, conditions: GBM patient neurospheres viability, ATP luminescence, 48 h; at 21.2 µM (top of the series); tumour line D

Row | SMILES | activity, negative = cell killing
50 | Cc1ccc(C(=O)c2ccc(CC(=O)O)n2C)cc1 | -3.08% (inactive)
51 | CN(C)[C@@H]1C(=O)C(C(=O)NCN2CCCC2)=C(O)[C@@]2(O)C(=O)C3=C(O)c4c(O)cccc4[C@@](C)(O)C3C[C@@H]12 (stereo not given in full) | 11.2% (inactive)
52 | O=C(O)Cc1ccc(-c2ccccc2)cc1 | -13.6% (inactive)
53 | Cc1c(Nc2ncccc2C(=O)O)cccc1C(F)(F)F | -22.5% (inactive)
54 | Cc1c(N)c(=O)n(-c2ccccc2)n1C | -16.4% (inactive)
55 | CN(C)CCn1nnnc1SCC1=C(C(=O)O)N2C(=O)[C@@H](NC(=O)Cc3csc(N)n3)[C@H]2SC1 | -12.5% (inactive)
